Here are results for seven compounds from PubChem BioAssay (NCATS).

Results filed as inconclusive are left out. Activity calls are given as the source filed them. Unless noted, calls come from the whole dose curve.

Assay [1] concerns the target Estrogen receptor (Homo sapiens) (UniProt P03372). Put plainly: qHTS assay for small molecule agonists of estrogen receptor alpha signaling (AID 588514).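 For activation: 0% = vehicle only and 100% = reference agonist.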 Note: nearly all actives have a fitted effect of over 70% in size. Note: potency is the fitted concentration of half-maximal effect. The procedure, abridged:
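Cells were plated at 5000/well, incubated 4 hrs at 37 C, dosed with compound titration series, incubated 18 hrs at 37 C, loaded with CCF4 dye for 2 hrs at RT, then fluorescence was read.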

Assay [2] deals with Glucocorticoid receptor (Homo sapiens) (UniProt P04150). Put plainly: qHTS assay for small molecule agonists of glucocorticoid receptor signaling (AID 588532; active = well fitted curve in the direction sought with a large enough effect in the signal ratio, with a control signal flat; the % refers to the signal ratio;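 note: 100% = dexamethasone at 0.1 µM and 0% = DMSO only wells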). As to conditions: HeLa MMTV-bla, beta-lactamase ratio, agonist, 18 h; stronger effect = higher value; percent of dexamethasone control, DMSO zero. The procedure, abridged: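 Titration series, up to 92 uM, applied to GRE-bla HeLa cells for 18 h at 37 C. Detection by CCF4 FRET substrate after 2 h at RT.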
In general terms: qHTS replaces the single test concentration by a dilution series.

For assay [3] the target is unchanged. The experiment in a line: qHTS assay for small molecule antagonists of glucocorticoid receptor signaling (AID 588533; active = well fitted inhibition curve with a large enough effect in the signal ratio, with a control signal flat, not every such curve was filed as active; the % refers to the signal ratio;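 note: cells stimulated with 2 nM dexamethasone as agonist; % is set by controls: 0 for no effect and ±100 for the full control effect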). Put shortly: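 Antagonist-mode qHTS: compound titrations added to GRE-bla HeLa cells, then dexamethasone 2 nM final; 18 h, 37 C. CCF4 FRET fluorescence normalized to dexamethasone and DMSO; IC50 from Hill fit.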
A short description of assay [4]: qHTS assay for small molecule antagonists of peroxisome proliferator-activated receptor delta signaling (AID 588535; active = well fitted inhibition curve with a large enough effect in the signal ratio, with a control signal flat, not every such curve was filed as active; the % refers to the signal ratio;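 for max response: cells co-treated with a PPAR-delta agonist as stimulator during compound exposure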). Conditions: HEK293T PPARd-UAS-bla, beta-lactamase FRET ratio, 18 h; 460 nm channel. Put shortly:
(§1)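 Reporter: UAS-bla under PPAR-delta response element, HEK293T host. Medium: 2% charcoal/dextran FBS. Dosing: titration, 18 hrs, 37 C. Detection: CCF4, 2 hrs RT, 405 ex/460 and 530 em.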

In assay [5] the target is Peroxisome proliferator-activated receptor delta (Homo sapiens) (UniProt Q03181). The assay is described as above. The procedure, abridged: as §1
The target in assay [6] is Peroxisome proliferator-activated receptor gamma (Homo sapiens) (UniProt P37231). Put plainly: qHTS assay for small molecule agonists of peroxisome proliferator-activated receptor gamma signaling (AID 588536; active = well fitted curve in the direction sought with a large enough effect in the signal ratio, with a control signal flat, not every such curve was filed as active; the % refers to the signal ratio;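 note: 0% = DMSO basal wells and 100% = rosiglitazone at 2 µM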). The procedure, abridged:
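GeneBLAzer PPAR-gamma-UAS-bla HEK293 cells in 1% charcoal/dextran-treated FBS medium were treated 16 h at 37 C with compounds. Beta-lactamase activity was read by CCF4 ratio (460/530 nm). Response was normalized to 2 uM rosiglitazone (100%) and DMSO, then Hill-fitted for EC50 and efficacy.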

Assay [7] has the same target. Put plainly: qHTS assay for small molecule antagonists of peroxisome proliferator-activated receptor gamma signaling (AID 588537; active = well fitted inhibition curve with a large enough effect in the signal ratio, with a control signal flat, not every such curve was filed as active; the % refers to the signal ratio;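 note: reporter cells co-stimulated with 50 nM rosiglitazone agonist during compound treatment; % of control where 0% means no effect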). Put shortly:
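We seeded GeneBLAzer HEK293 reporter cells at 3000 per well, allowed 6-6.5 h attachment at 37 C, then co-treated with test compound titrations and 50 nM rosiglitazone overnight (16 h). Inhibition was quantified from 460/530 nm emission ratios.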

Assay [8] deals with Vitamin D3 receptor (Homo sapiens) (UniProt P11473). Put plainly: qHTS assay for small molecule antagonists of vitamin D receptor signaling (AID 588541).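 Note: receptor activated by calcitriol during compound treatment; series mostly up to about 77 µM; % is set by controls: 0 for no effect and ±100 for the full control effect.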 Put shortly:
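VDR-UAS-bla HEK293T cells (2000/well, 2% charcoal-stripped FBS) were treated with titrated compounds plus 1-alpha,25-dihydroxyvitamin D3 (50 nM or 3 nM final) for 16 h at 37 C. CCF4 beta-lactamase fluorescence was read; Hill fits gave IC50.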

For assay [9] the target is unchanged. Put plainly: qHTS assay for small molecule agonists of vitamin D receptor signaling (AID 588543).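 Note: 0% = DMSO basal and 100% = reference agonist control.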 The procedure, abridged:
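Reporter cells (HEK293T, VDR-UAS-bla) were seeded in medium with 2% charcoal-stripped serum and incubated 5 h, then compounds in concentration series were added for 16 h at 37 °C. Stimulation was scaled between DMSO basal and 50 nM 1α,25-dihydroxyvitamin D3.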

For assay [10], the target named is Ubiquitin carboxyl-terminal hydrolase 1 (Homo sapiens) (UniProt O94782). Put plainly: Inhibitors of USP1/UAF1: Pilot qHTS (AID 504865; active = well fitted inhibition curve with a large enough effect;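 note: rhodamine fluorescence freed from ubiquitin-rhodamine substrate followed over time; top concentration of the series differs between compounds; % is set by controls: 0 for no effect and ±100 for the full control effect; nearly all actives have a fitted effect of over 35% in size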). Put shortly: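 In 50mM HEPES pH 7.8 containing 0.5mM EDTA, 1mM TCEP, 0.1 mg/ml BSA and 0.01% Tween-20, 1nM USP1/UAF1 is exposed to compound for 15 min, then Ub-Rho (150nM final) is added and fluorescence is read over time.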
Assay [11] deals with Bile acid receptor (Homo sapiens) (UniProt Q96RI1). Put plainly: qHTS assay for small molecule antagonists of farnesoid X receptor signaling (AID 588526). Note: % is set by controls: 0 for no effect and ±100 for the full control effect. The procedure, abridged: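 Concentration-response titrations were fitted to the Hill equation for half-maximal inhibition and maximal response, with data normalised to 50 uM chenodeoxycholic acid and DMSO control wells. Cells: FXR-UAS-bla HEK293T, dialyzed FBS.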

Assay [12] is described as follows: qHTS assay for small molecule agonists of retinoid X receptor alpha signaling (AID 588544).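 For activation: 0% = DMSO basal wells and 100% = reference agonist.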 As to conditions: HEK293T RXRa-UAS-bla, beta-lactamase reporter, 18 h; 530 nm emission.
The target of assay [13] is DNA dC->dU-editing enzyme APOBEC-3G (Homo sapiens) (UniProt Q9HC16). Put plainly: qHTS for inhibitors of Vif-A3G interactions: Validation (AID 588379; active = well fitted inhibition curve with a large enough effect; note: 0% is about no effect). The procedure, abridged: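 HeLa cells stably expressing Vif and A3G-eYFP, 700 cells/well, incubated overnight at 37 deg C, then exposed to compound overnight at 37 deg C. Inhibition of Vif-mediated degradation read as increased yellow fluorescence (Ex 488/Em 500-530) by laser-scanning cytometry.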

In assay [14] the target is Retinoic acid receptor RXR-alpha (Homo sapiens) (UniProt P19793). Put plainly: qHTS assay for small molecule agonists of retinoid X receptor alpha signaling (AID 588544).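 For activation: 0% = DMSO basal wells and 100% = reference agonist.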
In assay [15] the target is Androgen receptor (Homo sapiens) (UniProt P10275). The experiment in a line: qHTS assay for small molecule agonists of androgen receptor signaling (AID 588515; active = well fitted curve in the direction sought with a large enough effect in the signal ratio, with a control signal flat; the % refers to the signal ratio; note: % is set by controls: 0 for no effect and ±100 for the full control effect). Conditions: AR-UAS-bla HEK293, beta-lactamase ratio, agonist 16 h; stronger effect = higher value. The procedure, abridged:
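EC50 and efficacy came from Hill fits of titrations (up to 92 uM) normalized to 30 nM R1881 as 100% and DMSO as 0%. Compound exposure was 16 h at 37 C on AR-UAS-bla HEK293 cells, with a 405/460/530 nm CCF4 fluorescence read.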

Assay [16] shares this target. Put plainly: qHTS assay for small molecule antagonists of androgen receptor signaling (AID 588516; active = well fitted curve in the direction sought with a large enough effect in the signal ratio, with a control signal flat, not every such curve was filed as active; the % refers to the signal ratio; note: % is set by controls: 0 for no effect and ±100 for the full control effect). The procedure, abridged:
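Cells were plated and incubated 5 h, compounds added in titration, then R1881 (10 nM final) as agonist. After 16 h at 37 C, CCF4 substrate was loaded for 2 h at room temperature and fluorescence measured.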

Sequence of Ubiquitin carboxyl-terminal hydrolase 1 (Homo sapiens) (O94782 whole entry, looked up): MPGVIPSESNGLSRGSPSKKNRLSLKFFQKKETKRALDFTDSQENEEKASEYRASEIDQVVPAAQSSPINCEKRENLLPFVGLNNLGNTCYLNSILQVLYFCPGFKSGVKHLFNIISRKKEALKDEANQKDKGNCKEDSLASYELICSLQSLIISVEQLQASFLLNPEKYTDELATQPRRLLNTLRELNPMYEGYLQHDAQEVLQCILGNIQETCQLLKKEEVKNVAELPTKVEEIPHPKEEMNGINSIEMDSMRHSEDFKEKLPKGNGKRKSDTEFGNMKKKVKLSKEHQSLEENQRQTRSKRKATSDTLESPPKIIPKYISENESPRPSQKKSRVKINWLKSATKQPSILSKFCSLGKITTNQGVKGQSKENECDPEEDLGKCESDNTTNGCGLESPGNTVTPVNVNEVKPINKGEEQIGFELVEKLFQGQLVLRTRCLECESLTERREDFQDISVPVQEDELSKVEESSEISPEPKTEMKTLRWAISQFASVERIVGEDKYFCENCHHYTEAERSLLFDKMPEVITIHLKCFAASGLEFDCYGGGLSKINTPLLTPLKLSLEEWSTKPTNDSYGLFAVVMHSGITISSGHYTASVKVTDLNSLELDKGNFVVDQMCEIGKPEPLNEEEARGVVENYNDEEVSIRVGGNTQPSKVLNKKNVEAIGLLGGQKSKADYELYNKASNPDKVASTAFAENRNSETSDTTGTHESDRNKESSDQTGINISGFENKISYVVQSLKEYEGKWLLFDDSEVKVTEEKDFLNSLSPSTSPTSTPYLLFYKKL
Sequence of Peroxisome proliferator-activated receptor delta (Homo sapiens) (Q03181 whole entry, looked up): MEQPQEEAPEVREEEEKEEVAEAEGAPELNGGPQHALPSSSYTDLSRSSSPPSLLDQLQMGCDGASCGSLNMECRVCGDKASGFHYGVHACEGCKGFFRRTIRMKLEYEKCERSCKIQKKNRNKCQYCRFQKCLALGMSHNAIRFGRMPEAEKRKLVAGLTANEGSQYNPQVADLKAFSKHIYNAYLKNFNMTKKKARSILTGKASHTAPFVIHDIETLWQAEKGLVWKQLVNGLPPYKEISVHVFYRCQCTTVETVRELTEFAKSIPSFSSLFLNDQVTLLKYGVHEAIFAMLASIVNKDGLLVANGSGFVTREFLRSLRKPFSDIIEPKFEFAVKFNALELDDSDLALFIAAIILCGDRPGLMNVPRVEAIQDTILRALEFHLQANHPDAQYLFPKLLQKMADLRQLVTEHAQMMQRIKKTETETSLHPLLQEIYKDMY
Sequence of Peroxisome proliferator-activated receptor gamma (Homo sapiens) (P37231 whole entry, looked up): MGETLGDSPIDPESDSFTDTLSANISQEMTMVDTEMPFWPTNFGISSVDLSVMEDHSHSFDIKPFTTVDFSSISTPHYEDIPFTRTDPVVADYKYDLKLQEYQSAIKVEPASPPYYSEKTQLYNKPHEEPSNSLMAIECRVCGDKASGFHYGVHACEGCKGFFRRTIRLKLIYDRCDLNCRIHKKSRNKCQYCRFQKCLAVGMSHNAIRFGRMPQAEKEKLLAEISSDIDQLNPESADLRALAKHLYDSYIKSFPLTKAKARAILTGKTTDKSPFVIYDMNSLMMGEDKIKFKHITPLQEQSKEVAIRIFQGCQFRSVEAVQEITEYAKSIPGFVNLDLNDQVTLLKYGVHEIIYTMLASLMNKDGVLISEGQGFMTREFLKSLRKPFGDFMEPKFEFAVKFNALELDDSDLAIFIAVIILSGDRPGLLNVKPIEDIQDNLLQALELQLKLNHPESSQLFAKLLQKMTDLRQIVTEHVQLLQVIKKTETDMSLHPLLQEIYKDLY
Sequence of Glucocorticoid receptor (Homo sapiens) (P04150 whole entry, looked up): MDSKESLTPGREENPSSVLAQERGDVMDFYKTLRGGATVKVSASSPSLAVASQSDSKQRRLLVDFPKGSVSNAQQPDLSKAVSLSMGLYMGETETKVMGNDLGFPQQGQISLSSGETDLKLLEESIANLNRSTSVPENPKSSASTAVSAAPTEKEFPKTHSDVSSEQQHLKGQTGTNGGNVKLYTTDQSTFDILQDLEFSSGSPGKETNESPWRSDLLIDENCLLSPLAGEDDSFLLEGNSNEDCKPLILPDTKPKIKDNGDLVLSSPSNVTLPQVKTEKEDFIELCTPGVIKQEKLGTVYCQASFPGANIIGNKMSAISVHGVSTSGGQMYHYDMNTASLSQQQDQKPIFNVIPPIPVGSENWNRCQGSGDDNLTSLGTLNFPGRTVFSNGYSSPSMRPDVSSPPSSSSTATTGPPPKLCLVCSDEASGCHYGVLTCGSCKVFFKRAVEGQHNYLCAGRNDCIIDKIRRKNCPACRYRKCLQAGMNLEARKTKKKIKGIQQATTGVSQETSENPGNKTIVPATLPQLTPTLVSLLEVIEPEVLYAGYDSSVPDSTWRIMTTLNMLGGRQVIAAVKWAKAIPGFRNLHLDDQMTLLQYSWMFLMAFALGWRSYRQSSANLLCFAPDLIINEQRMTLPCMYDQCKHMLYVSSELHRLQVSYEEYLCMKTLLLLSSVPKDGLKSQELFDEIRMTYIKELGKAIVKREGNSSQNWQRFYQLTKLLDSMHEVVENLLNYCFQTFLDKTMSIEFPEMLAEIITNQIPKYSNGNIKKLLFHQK
Sequence of Bile acid receptor (Homo sapiens) (Q96RI1 whole entry, looked up): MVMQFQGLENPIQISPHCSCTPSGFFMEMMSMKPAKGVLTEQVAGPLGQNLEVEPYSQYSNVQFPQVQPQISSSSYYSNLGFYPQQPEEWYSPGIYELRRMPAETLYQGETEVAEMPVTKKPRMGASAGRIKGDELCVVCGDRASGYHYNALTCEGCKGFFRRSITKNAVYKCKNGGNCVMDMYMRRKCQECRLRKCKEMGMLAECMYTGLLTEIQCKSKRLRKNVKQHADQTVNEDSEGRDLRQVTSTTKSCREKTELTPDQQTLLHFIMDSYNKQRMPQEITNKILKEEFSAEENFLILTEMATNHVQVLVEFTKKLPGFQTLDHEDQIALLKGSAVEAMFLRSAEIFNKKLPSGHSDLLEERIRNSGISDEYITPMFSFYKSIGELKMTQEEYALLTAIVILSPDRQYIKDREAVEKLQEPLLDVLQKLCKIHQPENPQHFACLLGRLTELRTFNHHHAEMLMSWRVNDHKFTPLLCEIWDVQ
Sequence of Vitamin D3 receptor (Homo sapiens) (P11473 whole entry, looked up): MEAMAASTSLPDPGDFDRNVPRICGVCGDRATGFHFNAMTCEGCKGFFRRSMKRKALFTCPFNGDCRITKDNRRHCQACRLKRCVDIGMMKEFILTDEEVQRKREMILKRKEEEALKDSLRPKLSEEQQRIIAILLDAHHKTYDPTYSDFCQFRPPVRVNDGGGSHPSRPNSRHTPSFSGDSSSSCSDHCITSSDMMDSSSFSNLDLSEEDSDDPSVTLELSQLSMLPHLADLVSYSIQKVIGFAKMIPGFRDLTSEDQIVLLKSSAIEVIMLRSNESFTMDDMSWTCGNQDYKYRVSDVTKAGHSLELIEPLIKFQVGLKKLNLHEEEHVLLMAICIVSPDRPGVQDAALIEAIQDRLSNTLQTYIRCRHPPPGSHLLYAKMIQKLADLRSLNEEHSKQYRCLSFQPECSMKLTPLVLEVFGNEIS
Sequence of Androgen receptor (Homo sapiens) (P10275 whole entry, looked up): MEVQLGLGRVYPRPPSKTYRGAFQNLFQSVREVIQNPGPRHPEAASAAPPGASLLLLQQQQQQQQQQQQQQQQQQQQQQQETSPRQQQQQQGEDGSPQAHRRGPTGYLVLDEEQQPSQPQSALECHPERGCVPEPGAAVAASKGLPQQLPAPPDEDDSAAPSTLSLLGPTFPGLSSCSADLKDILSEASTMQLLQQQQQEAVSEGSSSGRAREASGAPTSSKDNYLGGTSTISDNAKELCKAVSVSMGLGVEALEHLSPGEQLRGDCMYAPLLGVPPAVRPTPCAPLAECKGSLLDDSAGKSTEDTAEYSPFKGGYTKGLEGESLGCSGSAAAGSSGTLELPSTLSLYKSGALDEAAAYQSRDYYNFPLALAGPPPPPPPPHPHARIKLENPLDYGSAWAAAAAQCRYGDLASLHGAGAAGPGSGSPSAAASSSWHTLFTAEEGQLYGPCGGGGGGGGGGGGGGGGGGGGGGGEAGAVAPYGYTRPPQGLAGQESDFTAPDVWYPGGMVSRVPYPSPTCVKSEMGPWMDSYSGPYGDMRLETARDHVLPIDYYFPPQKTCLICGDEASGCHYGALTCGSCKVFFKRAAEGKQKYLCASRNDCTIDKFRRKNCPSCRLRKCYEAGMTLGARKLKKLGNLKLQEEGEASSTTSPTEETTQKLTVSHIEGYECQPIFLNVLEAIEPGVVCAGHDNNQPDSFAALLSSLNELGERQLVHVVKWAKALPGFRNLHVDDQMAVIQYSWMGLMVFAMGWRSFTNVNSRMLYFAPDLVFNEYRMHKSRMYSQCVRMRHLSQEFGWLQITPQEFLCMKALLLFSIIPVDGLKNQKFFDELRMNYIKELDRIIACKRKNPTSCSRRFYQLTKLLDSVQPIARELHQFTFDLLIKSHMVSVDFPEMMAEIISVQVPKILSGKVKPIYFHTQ
Sequence of Estrogen receptor (Homo sapiens) (P03372 whole entry, looked up): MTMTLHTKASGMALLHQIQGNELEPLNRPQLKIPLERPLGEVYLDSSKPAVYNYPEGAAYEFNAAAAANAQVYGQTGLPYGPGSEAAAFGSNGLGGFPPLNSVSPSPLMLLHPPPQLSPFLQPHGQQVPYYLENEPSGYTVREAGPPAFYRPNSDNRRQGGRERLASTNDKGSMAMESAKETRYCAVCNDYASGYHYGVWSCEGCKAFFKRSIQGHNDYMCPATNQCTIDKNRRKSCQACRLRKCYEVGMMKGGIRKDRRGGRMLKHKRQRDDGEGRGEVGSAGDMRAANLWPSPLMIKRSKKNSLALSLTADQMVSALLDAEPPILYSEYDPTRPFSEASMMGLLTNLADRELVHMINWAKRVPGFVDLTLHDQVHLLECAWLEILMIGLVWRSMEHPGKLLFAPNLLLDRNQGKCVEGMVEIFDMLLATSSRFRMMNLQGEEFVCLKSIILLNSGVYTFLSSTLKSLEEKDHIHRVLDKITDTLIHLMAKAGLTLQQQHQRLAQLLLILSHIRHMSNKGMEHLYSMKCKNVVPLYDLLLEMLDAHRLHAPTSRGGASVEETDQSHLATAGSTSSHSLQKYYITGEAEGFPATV

Take `CC(C)CCCCCCc1ccc(O)cc1`: the Potency in [1] is 2.51 µM (active). In addition, the activation in [2] was -1.88% (inactive). In addition, in assay [3], the Potency entry is “inactive”. The max response in [4] is -43.1%. The result in assay [5], in assay [6], in assay [7], in assay [8] and in assay [9] was inactive.
With `ClC(Cl)Cl`, the Potency entry in [10] and in assay [3] was “inactive” throughout. Besides, the call in assay [11], in [8] and in assay [9] was inactive. The activation in assay [2] is -4.49% (inactive). Further, the max response in [12] was -2.31%.
Regarding `O=C1c2ccccc2C(=O)c2c1ccc(O)c2O`, in assay [13], the call was inactive.
For the compound `CCOC(C)OCC`, the Potency entry in [10] and in assay [3] was “inactive” in each case. Also, the activation in assay [2] was -4.92% (inactive). Further, the outcome in assay [8], in assay [9] and in assay [14] was inactive. For the same compound, in assay [12], the max response is -21.2%.
As to `CCCCC`, the Potency entry in [10] and in assay [3] was “inactive” in each case. The outcome in [11], in assay [5], in [8] and in [9] was inactive. Also, the activation in [2] was 1.13% (inactive). Further, the max response in assay [4] was 25%; in [12], -1.8%.
For `OC[C@H]1O[C@@](CO)(O[C@H]2O[C@H](CO)[C@@H](O)[C@H](O)[C@H]2O)[C@@H](O)[C@@H]1O`, the Potency entry in [10] and in assay [1] was “inactive” in each case. Moreover, the results for the max response in assay [4] and in assay [12] were -16.8% and -0.27%, respectively. Also, the compound was classed as inactive in [5], in [6] and in assay [7].
Turning to `CCCCCCCCCCCCCCCCCC(=O)OC[C@@H](O)[C@H]1OC[C@H](O)[C@H]1O`, the Potency result in assay [10] and in assay [3] was “inactive” in each case. The activation was 14.2% (inactive) in assay [15] and 3.63% (inactive) in assay [2]. Further, the outcome in assay [16], in assay [11], in assay [5], in assay [6], in [7] and in assay [8] was inactive. Also, the result in assay [9] was inactive. Moreover, the max response in assay [4] is 30.1%; in [12] it was -15.4%.
